# hcDAF-12 act: activates DAF-12 receptor from parasite H. contortus. activation, % at 6.8 µM. 370,000 tested, 1.4% active. AID 652067. HEK293 hcDAF-12 lit1-tk-luc reporter, luminescence; 0% DMSO, 100% Δ7-dafachronic acid;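 active = activation above the mean of all tested compounds plus 3 SD, cut at about 5.5% in these data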;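 also: 100% = response to 3 µM Δ7-dafachronic acid high control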
# DAX1 inh-1: inhibitors of DAX1 repression of SF-1 activated StAR promoter | HEK293T StAR-luciferase reporter, SF-1/DAX-1 repression relief | inhibition, % at 6.8 µM | 370,000 tested, 1.1% active | AID 652010;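 active = inhibition above the mean over all tested compounds plus 3 SD, cut at about 3.6% in these data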;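 also: 0% = DAX-1 cells with DMSO and 100% = cells lacking DAX-1 with DMSO; higher inhibition means more luminescence from relief of DAX-1 repression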
# DAX1 inh-2: inhibitors of human orphan nuclear receptor DAX1 (NR0B1). 340,000 tested, 0.99% active. P51843. inhibition, % at 6.75 µM. HEK293 Gal4-DAX1 luciferase reporter, luminescence;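 active = inhibition above the mean over all tested compounds plus 3 SD, cut at about 4.2% in these data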;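 also: 0% = DAX1-transfected cells with DMSO and 100% = empty-vector control cells with DMSO; inhibition shows as a rise in luminescence from relieved DAX1 repression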
# Target sequence (P51843 207-470 limits assumed): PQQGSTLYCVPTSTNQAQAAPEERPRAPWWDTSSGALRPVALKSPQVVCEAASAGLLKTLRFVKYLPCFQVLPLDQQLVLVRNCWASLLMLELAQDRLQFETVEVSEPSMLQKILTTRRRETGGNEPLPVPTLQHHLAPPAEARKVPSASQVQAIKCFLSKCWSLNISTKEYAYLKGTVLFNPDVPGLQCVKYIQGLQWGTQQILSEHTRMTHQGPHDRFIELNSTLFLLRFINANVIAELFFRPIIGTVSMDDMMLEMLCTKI
# ssDAF12 agonist: activates DAF-12 receptor from parasite S. stercoralis | HEK293 ssDAF-12/GRIP1 lit1-tk-luc reporter, luminescence; % of 3 µM dafachronic acid response | activation, % at 6.8 µM | 370,000 tested, 1% active | AID 652126;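 active = activation above the mean over all tested compounds plus 3 SD, cut at about 0.9% in these data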;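 also: 0% = DMSO-only wells and 100% = 3 µM delta7-dafachronic acid wells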
# hgDAF12 agonist: agonists of H. glycines DAF-12 nuclear receptor | HEK293 GAL4-hgDAF12 UAS-luciferase reporter, agonist luminescence; normalized to butyrate control | activation, % at 6.8 µM | 370,000 tested, 1.8% active | AID 687014;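 active = activation above a cutoff set at the mean of all screened compounds plus 3 SD, cut at about 10% in these data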;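 also: 0% = DMSO wells and 100% = sodium butyrate wells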
# LXR ag: activates human LXR-beta, counter-screen for hcDAF-12 agonists; shares compounds with hcDAF-12 act; HEK293 Gal4-LXR tk-luc reporter, luminescence, 24 h; normalized: DMSO 0%, positive control 100%; activation, % at 6.8 µM; 3,400 tested, under 10 active;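 active = mean percent activation of the reporter above a cutoff set as the average over tested compounds plus their standard deviation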
# hcDAF12 conf: confirmation of H. contortus DAF-12 agonists; shares compounds with hcDAF-12 act; HEK293 hcDAF-12 lit1-tk-luc reporter, luminescence; % of Δ7-dafachronic acid response; activation, % at 6.8 µM; 3,400 tested, 61% active; AID 743032;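 active = mean activation across triplicate tests above the threshold derived from the earlier primary screen, cut at about 5.5% in these data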;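 also: 0% = DMSO only wells and 100% = 3 µM Δ7-dafachronic acid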
# An asterisk follows results filed as active; · = no result shown. Most compounds without a hit are left out; they make up all but 4.1% or so of the library.
SMILES,hcDAF-12 act,DAX1 inh-1,DAX1 inh-2,ssDAF12 agonist,hgDAF12 agonist,LXR ag,hcDAF12 conf
Cc1ccc(NC(=O)c2cc3ccccc3cc2O)cc1,10*,1,4.5*,1,10,1,9.2*
CCOc1ccc(NC(=O)c2cc3ccccc3cc2OC)cc1,7.0*,0,6.3*,0,8,1,6.1*
Cc1oc(-c2nc3ccccc3n2C)cc1C(=O)c1ccccc1,11*,3,-2,1.2*,9,2,13*
Fc1ccc2nc(Nc3nc4c(F)cccc4s3)sc2c1,4,0,0,0,0,·,·
CC(=O)NC1C(=O)N=C(SCC(=O)Nc2ccc(C(F)(F)F)cc2Cl)NC1=O (configuration not stated),2,-2,0,-1,3,·,·
CCc1ccc(N=Nc2ccc(O)c3[nH]cnc23)cc1,7.8*,1,5.3*,1.0*,8,0,8.6*
CN(C)c1nc(C(=O)Nc2ccccc2)nc(N(C)C)n1,6.7*,0,1,-1,1,0,1
CCC(=O)NNc1nc2c(F)cccc2s1,7.0*,0,4,0,5,0,4
CC(=O)N1CCN(c2ccc(NC(=O)c3ccc([N+](=O)[O-])cc3)cc2)CC1,-2,-1,-2,-1,-1,·,·
O=C(Nc1ccc2ccccc2c1)c1ccccc1O,7.8*,0,-2,1.0*,9,2,20*
CN(C)c1ccc(C(=O)Nc2nc3c(s2)CCCC3)cc1,7.7*,3.8*,-2,-1,12*,2,8.4*
O=C(Nc1cccc2cccnc12)c1ccc2c(c1)OCCO2,8.7*,0,0,0,7,1,5.7*
Cn1nc(-c2ccc(Cl)cc2)c2cc(C(=O)NCCCN3CCOCC3)sc21,·,·,3,·,·,·,·
O=C(Cc1ccccn1)c1ccccc1,-1,0,0,-2,0,·,·
O=C(C/C=N\OCc1ccc([N+](=O)[O-])cc1)Nc1ccc(Br)cc1,-2,0,0,0,0,·,·
O=C(OCC(=O)N1CCc2ccccc21)c1ccccc1F,4,2,0,0,2,·,·
Cn1c(=O)c(/C=C/c2ccccc2)nc2ccccc21,13*,4.2*,3,2.4*,23*,1,16*
Cn1c(NC2CCCCC2)c(N=O)c(=O)n(C)c1=O,-1,0,1,-1,0,·,·
O=C(Nc1ccc2ccccc2c1)c1ccccc1[N+](=O)[O-],7.9*,2,4,1,10,0,4
O=C(Nc1cccnc1)c1cc(-c2cc(Cl)ccc2O)n[nH]1,0,2,4,-1,9,·,·
O=C(/C=C/c1ccccc1O)c1ccc(Cl)cc1,6.8*,1,-1,1,9,0,4
O=C(O)c1cc(-c2c[nH]c3ccccc23)nc2ccc3ccccc3c12,9.1*,0,0,0,4,0,5.8*
Cc1cccn2cc(-c3c[nH]c4ccccc34)nc12,6.9*,3,4.8*,0.9*,13*,1,10.0*
C[C@H](CO)N1C[C@H](C)[C@@H](CN(C)S(=O)(=O)c2cn(C)cn2)Oc2c(NS(=O)(=O)c3cn(C)cn3)cccc2C1=O,-1,0,1,-1,-1,·,·
Cn1ccc(C(=O)NC(=S)N2CCSCC2)n1,0,1,2,-1,0,·,·
SMILES,hcDAF-12 act,DAX1 inh-1,DAX1 inh-2,ssDAF12 agonist,hgDAF12 agonist,LXR ag,hcDAF12 conf
COc1ccc(CC(=O)Nc2ccc(NC(=O)c3ccccc3F)cc2)cc1,9.8*,0,0,-2,1,0,0
Cc1nc(NC(=O)c2ccccc2O)sc1C,1,1,3,-1,5,·,·
CC(C)c1[nH]nc2c1C(C(C)C)C(C#N)=C(N)O2 (configuration not stated),6.9*,0,0,1.3*,-2,0,7.8*
Clc1ccccc1Cn1nnc2ccccc21,-1,0,-1,-1,2,·,·
CCOc1ccc(NC(=O)C(=S)NC2CCCCC2)cc1,2,1,-1,-1,3,·,·
O=[N+]([O-])c1cccc(CN2CCCCCC2)c1,-2,0,1,0,2,·,·
Cc1[nH]n(-c2ccccc2)c(=O)c1C(C[N+](=O)[O-])c1ccc(Cl)cc1 (configuration not stated),6.9*,-1,0,-1,0,0,1
Cc1ccc(Nc2nc3ccccc3nc2-n2nc(C)cc2C)cc1,8.8*,0,0,0,6,0,2
COc1ccc(/C=C2/CN(Cc3ccc(OC)cc3OC)C3=NC(c4ccc5ccccc5c4)CC(=O)N32)cc1 (configuration not stated),-1,·,·,-2,-3,·,·
COc1ccc(C(=O)n2nc(C)cc2Nc2ccccc2)cc1,8.7*,0,3,1.4*,6,1,9.6*
Cc1cc(C)n(-c2ccc(Cl)c(C(=O)Nc3cc(C(F)(F)F)ccc3Cl)n2)n1,0,0,1,-2,-3,·,·
COc1cccc(OCc2ccc(Cl)cc2)c1C#N,8.4*,3,4.8*,1.7*,12*,2,7.3*
COc1ccc2c3c([nH]c2c1)C1CC2C(CC(O)C(OC)C2C(=O)O)CN1CC3 (configuration not stated),7.0*,0,2,-1,3,0,-1
Cn1c(=O)c(/C=C/c2ccc(F)cc2)nc2ccccc21,10.0*,1,1,0,7,0,9.9*
CC(=O)Nc1ccc(NC(=O)C(C)OC(=O)CNS(=O)(=O)c2ccc(Br)cc2Cl)cc1 (configuration not stated),0,1,2,-1,3,·,·
CC1(C)CC(=O)N(CC(=O)NCc2ccccc2)c2ccccc2S1(=O)=O,14*,0,0,-2,1,0,1
c1nc(NCC2CCCCO2)c2cc(-c3ccc4c(c3)OCO4)ccc2n1 (configuration not stated),6.9*,·,·,-1,-1,0,2
CC1CCC(NC(=O)c2nn(C)c(=O)c3ccccc23)CC1 (configuration not stated),-2,-1,0,-1,-3,·,·
Cc1cc(NCCOCCO)n2ncc(-c3ccc(Cl)cc3)c2n1,6.7*,3.7*,4,1.0*,10,1,6.8*
COc1ccc(C(=O)Nc2ccc(C3(C#N)CCCC3)cc2)cc1,-1,0,2,-1,1,·,·

# Assay outcomes deposited in PubChem BioAssay by The Scripps Research Institute Molecular Screening Center.
